Assay outcomes from PubChem BioAssay.
Rows were chosen to be rich in hits. Some 9.3% of all compounds tested hit in one or more screens of this group.
ELG1 repair inh: qHTS screen for small molecules that inhibit ELG1-dependent DNA repair in human embryonic kidney (HEK293T) cells expressing luciferase-tagged ELG1; HEK293T ELG1-luciferase reporter, luminescence, 16 h; DNA damage induced by 5-fluorouridine; Potency, µM (series often up to 46.1 µM), without a hit: at the highest dose activity change, negative = inhibition, most hits filed as inhibitors; 330,000 compounds, 2.3% hits; AID 504467, 2011; note: % is set by controls: 0 for no effect and ±100 for the full control effect; nearly all actives have a fitted effect of over 55% in size
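HEK293T cells expressing luciferase-tagged ELG1 (2,000/well) received 5-Fluorouridine plus compound or DMSO for 16 hr at 37 °C. Luciferase was read by ONE-Glo luminescence after 30 min at room temperature.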
FLuc modulator: qHTS profiling assay for firefly luciferase inhibitor/activator using purifed enzyme and Km concentrations of substrates (counterscreen for miR-21 project). Luciferin 4-monooxygenase (Photinus pyralis), P08659. purified FLuc, Km substrates, luminescence inhibition. Potency, µM (top dose mostly 57.5 µM), for inactives: at the top dose activity change, negative = inhibition, hits mostly inhibitors. 360,000 compounds, 6.9% hits. AID 588342, 2011;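 note: plate controls were vehicle for no effect and reference inhibitor for full effect; nearly all actives have a fitted effect of over 55% in size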
Target sequence (P08659 whole entry, looked up): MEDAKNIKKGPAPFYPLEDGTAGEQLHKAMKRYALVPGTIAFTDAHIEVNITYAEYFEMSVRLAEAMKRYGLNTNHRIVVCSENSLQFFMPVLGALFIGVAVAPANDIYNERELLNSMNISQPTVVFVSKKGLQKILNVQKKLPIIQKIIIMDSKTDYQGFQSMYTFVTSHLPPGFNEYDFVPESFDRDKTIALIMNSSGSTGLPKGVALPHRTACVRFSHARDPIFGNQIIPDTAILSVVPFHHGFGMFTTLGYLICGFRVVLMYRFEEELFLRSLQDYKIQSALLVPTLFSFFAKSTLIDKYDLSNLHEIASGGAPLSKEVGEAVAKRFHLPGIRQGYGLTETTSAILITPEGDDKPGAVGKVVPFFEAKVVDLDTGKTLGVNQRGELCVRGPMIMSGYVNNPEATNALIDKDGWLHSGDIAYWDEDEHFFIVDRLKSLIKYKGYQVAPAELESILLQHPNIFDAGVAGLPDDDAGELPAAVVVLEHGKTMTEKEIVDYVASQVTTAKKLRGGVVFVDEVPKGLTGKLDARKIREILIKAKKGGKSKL
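Purified P. pyralis luciferase (10nM final) with 10uM D-luciferin and 10uM ATP (Km levels) in 50mM Tris acetate pH 7.5, 10mM Mg acetate, 0.01% Tween-20, 0.05% BSA; qHTS 6-point titration, ~60 µM downward; luminescence read.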
Rab9 promoter act: qHTS Assay for Rab9 Promoter Activators. Huh7 Rab9 promoter-luciferase reporter, luminescence, 24 h. Potency, µM (highest dose often 9.22 µM), without a hit: at the highest dose activation, negative = inhibition, hits mostly activators. 320,000 compounds, 2.8% hits; note: % of control where 0% means no effect; nearly all actives have a fitted effect of over 60% in size
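Measured in stably transfected Huh7 cells bearing a Rab9 promoter–luciferase construct: 24 h compound treatment at 37 °C, followed by luminescence detection.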
NPC1 prom act: qHTS Assay for NPC1 Promoter Activators; Huh7 NPC1 promoter luciferase reporter, 24 h; Potency, µM (highest dose often 9.22 µM), without a hit: at the top dose activation, most hits filed as activators; 320,000 compounds, 2.4% hits; AID 485313, 2010; note: % of control where 0% means no effect; nearly all actives have a fitted effect of over 60% in size
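Huh7 reporter cells (NPC1 promoter driving luciferase) are dosed with compound for 24 h at 37 °C, 5% CO2; luciferase detection reagent is then added and luminescence measured after 10 min at ambient temperature.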
SMN2 splice enh: qHTS Assay for Enhancers of SMN2 Splice Variant Expression. HEK293 SMN2-luciferase splicing reporter, luminescence, 30-36 h. Potency, µM (doses to about 46.1 µM), for inactives: at the highest dose activity change, positive = activation, most hits filed as activators. 210,000 compounds, 2.8% hits. AID 1458, 2008; note: % of control where 0% means no effect; nearly all actives have a fitted effect of over 55% in size
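HEK293 cells carry an SMN2 minigene-luciferase reporter in which exon 7 inclusion puts luciferase in frame. Cells were seeded at 2000 cells/well, attached for 10-12 hours, then exposed to compounds for 30-36 hours at 37C before ONE-Glo luminescence.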
ELG1 genotox: qHTS screen for small molecules that induce genotoxicity in human embryonic kidney (HEK293T) cells expressing luciferase-tagged ELG1 | 330,000 compounds, 1.3% hits | Potency, µM (top dose mostly 46 µM), for the others: at the top dose activity change, positive = activation, actives largely listed as activators | HEK293T ELG1-luciferase reporter, luminescence, 16 h; note: % of control where 0% means no effect; nearly all actives have a fitted effect of over 60% in size
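Genotoxicity was scored as increased ELG1-luciferase reporter signal, measured by ONE-Glo luminescence (30 min, room temperature). Compound or vehicle exposure of the HEK293T reporter cells lasted 16 hr at 37°C.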
The depositor's hits bear a star; ? = inconclusive; . = no result shown; [ ] = another dose, or the depositor's remark. Calls come from the whole dose curve; as a rule, active = well fitted curve in the direction sought with a large enough effect; inconclusive = small, poorly fitted or top-dose-only effect, or another doubt; inactive = no such curve, though single readings can be large; an effect the other way counts as inactive or inconclusive. Potency is the fitted concentration of half-maximal effect.

SMILES | ELG1 repair inh | FLuc modulator | Rab9 promoter act | NPC1 prom act | SMN2 splice enh | ELG1 genotox
CCN(CC)CCOc1nnc(-c2ccc(OC)cc2)c2ccccc12 | -19% | 0% | -3% | -6% | . | -6%
COc1ccc(NC(=O)c2cc(CC(C)C)nc3ccccc23)cc1 | 23µM* | -6% | -4% | 0% | . | -11%
COc1ccc(NC(=O)c2ccc3ccccc3c2)cc1 | ? | 0.85µM* | 0.71µM* | 0.71µM* | . | 2.3µM*
CCOC(=O)c1cccc(NC(=O)CSc2ncc3c(n2)-c2ccccc2N(C)S3(=O)=O)c1 | . | -1% | . | . | . | .
CCOC(=O)C1CCN(c2nc3cc(OC)ccc3cc2C#N)CC1 | ? | -2% | -10% | -3% | -14% | -3%
COc1ccc2c(c1)c(=O)oc1cc(OCC(=O)NCC3CCC(C(=O)O)CC3)ccc12 (stereo unspecified) | -1% | 11µM* | 1% | 11% | . | 11%
O=[N+]([O-])c1cccc(-c2nc(-c3ccccc3)no2)c1 | ? | 1.3µM* | 4µM* | 6.3µM* | . | ?
CC(=O)Nc1ccc(NC(=O)COC(=O)c2ccco2)cc1 | 21% | -6% | 1% | -1% | 14% | 1%
Cc1oc(-c2ccc(Cl)cc2)cc1-c1nn2c(-c3ccoc3C)nnc2s1 | 1% | 0% | 1% | 9% | -6% | -1%
CC1(C)Oc2ccc(C(=O)Nc3ccccc3F)cc2N(CC(=O)N2CCOCC2)C1=O | 15% | 2% | 11% | 2% | . | 18%
O=C(NN=C1CCCCCC1)c1cn(-c2ccccc2)nc1-c1ccccc1 | -12% | 15µM* | 1% | -3% | -29% | 0%
CC(C)(C)C(=O)CN1C(=O)NC2(CCc3ccccc32)C1=O (stereo unspecified) | 0% | -2% | -6% | -4% | . | 10%
CC(C)(C)C1CCc2c(sc(NC(=O)c3ccco3)c2C(N)=O)C1 (stereo unspecified) | ? | 0.43µM* | 2.8µM* | ? | -60% | ?
COc1ccc(OC)c(CNC(=O)c2ccc(NC(=O)c3nsc4ccccc34)cc2)c1 | . | 6.7µM* | . | . | . | .
COc1cc(/C=N\NC(C)=O)ccc1OC/C=C/c1ccccc1 | 16µM* | -7% | 3% | 2% | . | -9%
Cc1cccc(NC(=O)c2sc(-n3nc(C)c(CCC(C)C)c3C)nc2C)c1C | . | 4% | . | . | . | .
O=C(Nc1ccccc1F)Nc1ccccc1F | ? | 15µM* | 2.5µM* | ? | 13µM* | 26%
Cc1sc(NC(=S)Nc2ccc(F)cc2)c(C(N)=O)c1C | 0% | -2% | -11% | 0% | . | 2%
N/C(=N\OC(=O)c1ccco1)c1ccc(Br)cc1 | ? | 6.7µM* | ? | ? | 20% | ?
CCCCN(C(=O)CSc1nnc(Nc2ccc(C)c(C)c2)s1)c1c(N)n(Cc2ccccc2)c(=O)[nH]c1=O | 11% | 1.1µM* | 3% | 15% | 22µM* | 6%
CCOc1ccc(Br)cc1C(=O)N/N=C/c1c[nH]c2ccccc12 | -21% | 2% | -4% | 1% | . | -1%
COC(=O)c1cccnc1SCc1ccccc1 | 13% | -2% | 10% | -11% | -14% | 3%
COc1ccc(-c2csc3ncnc(N4CCN(c5ccc(OC)cc5)CC4)c23)cc1 | ? | 3% | 0% | 0% | . | -15%
O=C(N/N=C/c1cccc(OC(=O)N2CCOCC2)c1)c1cccs1 | ? | 9.5µM* | 19% | 17% | 5% | 3%
N/C(=N\OC(=O)c1cc(Cl)ccc1Cl)c1ccncc1 | ? | 13µM* | ? | 20% | . | ?
SMILES | ELG1 repair inh | FLuc modulator | Rab9 promoter act | NPC1 prom act | SMN2 splice enh | ELG1 genotox
CCn1c(=N)c(S(=O)(=O)c2ccc(C)cc2)cc2c(=O)n3ccccc3nc21 | -2% | 3% | -5% | -5% | -3% | 9%
CC(C)c1onc(C(=O)Nc2ccc3c(c2)OCO3)c1[N+](=O)[O-] | 29% | 27µM* | 0% | 1% | . | ?
COc1cccc(-c2nc(CS(=O)(=O)c3ccccc3)no2)c1 | ? | 12µM* | 3.2µM* | 2.8µM* | 11µM* | ?
O=C(COC(=O)CCc1c[nH]c2ccccc12)Nc1ccc([N+](=O)[O-])cc1 | 3% | -1% | 0% | -8% | -12% | 0%
Cc1cc(C)n2c(nc3ccccc32)c1C(=O)NN | ? | 0.38µM* | -1% | 1% | . | 7%
Nc1nc(SCC(=O)Nc2ccccc2)nc2nc3c(cc12)CCCC3 | ? | ? | 22% | 10% | ? | 3%
CC(=O)c1c(C)oc2ccc(N(C(C)=O)S(=O)(=O)c3cccc4cccnc34)cc12 | 5.8µM* | -3% | -24% | -27% | . | -6%
CC(=O)Nc1nc2cc([N+](=O)[O-])ccc2s1 | 18% | 5% | -1% | 0% | . | 1%
O=C(Nc1ccccc1F)n1ncc2cc(Cl)ccc21 | ? | -13% | 30% | 29% | . | 4%
O=C(O)c1ccc(S(=O)(=O)N2CCC(c3nc(-c4ccccc4Cl)no3)CC2)cc1 | -3% | 0% | 4% | -3% | -6% | -2%
O=C(CCN1C(=O)/C(=C/c2ccco2)SC1=S)Nc1ccc(C(=O)O)c(O)c1 | 1% | 7.6µM* | -3% | -1% | . | -3%
CCn1nnnc1SCC(=O)c1ccc2c(c1)OCCO2 | ? | 19µM* | ? | ? | -4% | 3%
CCCCC(=O)Nc1nnc(SCC(=O)Nc2ccc(OC)cc2)s1 | -1% | 1% | 0% | -7% | . | ?
O=C1NC[C@H](c2ccccc2)OC(=O)[C@@H](Cc2ccc(F)cc2)CC/C=C/C[C@@H]1CC(=O)N(CCO)Cc1ccccc1 | 23µM* | . | . | . | . | -5%
O/C(=C\c1ccc2ccccc2n1)c1ccncc1 | ? | 2.4µM* | 1.4µM* | 2.5µM* | . | ?
O=C(Cn1nc2ccccc2n1)N/N=C/c1cc([N+](=O)[O-])ccc1O | 6.5µM* | -17% | -7% | -13% | -14% | 4%
CCN(CC)C(=O)c1sc(NC(=O)c2ccc(Br)o2)c(C(=O)OC)c1C | -17% | -13% | -8% | 0% | -17% | -2%
O=C(N/N=C/c1ccc2c(c1)OCO2)c1ccccn1 | ? | 2.1µM* | 0.4µM* | 0.32µM* | 3.5µM* | ?
COc1cccc(NC(=O)CN(C)CC(=O)Nc2ccc(Br)cc2)c1 | 6% | -19% | 0% | -7% | -17% | -3%
COc1ccc(CCNC(=O)CSc2nnc(-c3ccccc3)c3ccccc23)cc1OC | ? | 3% | -6% | -3% | 2% | -3%
COc1cccc(/C=N/NC(=O)c2oc3nc(-c4ccccc4)cc(-c4ccco4)c3c2N)c1 | 16µM* | ? | -5% | -4% | . | -10%
O=Cc1cc2cc3c(cc2nc1Cl)OCCO3 | ? | -15% | 11% | 3% | . | ?
O=c1c(C=NCCCO)c(-c2ccccc2)[nH]n1-c1nc2ccccc2s1 | 18% | 15µM* | -12% | 0% | . | 11%
